Screening results deposited in PubChem BioAssay by The Scripps Research Institute Molecular Screening Center.
Shown are actives, neighbours in structure and some others; about 3.5% of the full set was active somewhere.
FBW7 act: FBW7 E3 ligase activators, primary screen, biochemical, AlphaScreen, human | 650,000 tested, 0.13% active | AlphaScreen FBW7–phospho-cyclin E peptide binding, activator screen | normalized activity (activation), % at 26.1 µM; in the data active = normalized activity above about 1.9%;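 note: purified mutant Fbw7 with reduced substrate affinity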
TEAD-YAP block: TEAD-YAP interaction inhibition, primary screen, TEAD-YAP interaction inhibitor project, luminescence, HEK-TIYL cells | 640,000 tested, 1.4% active | inhibition, % at 9.12 µM | TEAD-Gal4/YAP UAS-luciferase luminescence; in the data active = inhibition above about 32%
GPR151 activ: activators of human GPR151, primary screen, cell-based, PathHunter beta-arrestin, luminescence; G-protein coupled receptor 151 (Homo sapiens), Q8TDV0; PathHunter beta-arrestin GPR151 cells; activation, % at 11.2 µM; 650,000 tested, 1% active; in the data active = activation above about 4.9%
MITF inh: MITF inhibitors, primary screen, biochemical, AlphaScreen, human | AlphaScreen MITF homodimerization, bead proximity signal | inhibition, % at 2.6 µM | 650,000 tested, 0.91% active | AID 1259374, 2018; in the data active = inhibition above about 50%
Target sequence (O75030 whole entry, looked up): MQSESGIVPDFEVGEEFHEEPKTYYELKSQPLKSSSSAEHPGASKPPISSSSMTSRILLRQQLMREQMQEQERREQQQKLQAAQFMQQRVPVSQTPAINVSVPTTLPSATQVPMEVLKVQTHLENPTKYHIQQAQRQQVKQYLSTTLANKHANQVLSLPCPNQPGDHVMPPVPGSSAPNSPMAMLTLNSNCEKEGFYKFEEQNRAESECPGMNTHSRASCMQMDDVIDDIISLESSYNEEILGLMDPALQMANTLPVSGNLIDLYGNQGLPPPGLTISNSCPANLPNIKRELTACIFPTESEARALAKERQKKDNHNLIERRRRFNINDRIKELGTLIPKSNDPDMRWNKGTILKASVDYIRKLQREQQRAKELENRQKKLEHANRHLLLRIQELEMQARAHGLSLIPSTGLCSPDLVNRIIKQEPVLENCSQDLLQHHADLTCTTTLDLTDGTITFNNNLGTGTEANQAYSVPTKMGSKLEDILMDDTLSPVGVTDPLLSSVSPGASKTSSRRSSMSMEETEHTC
Each line names hits and unclear results; the compound was inactive in the other large screens.

CCOC(=O)c1ccc(NC(=O)CC2C(=O)N(c3ccccc3)C(=S)N2CCc2ccc(OC)c(OC)c2)cc1 (configuration not stated)	none
COc1cc(/C=C2/NC(=S)NC2=O)ccc1O	TEAD-YAP block 54.4
CN(CCC(=O)Nc1ccc(F)cc1)Cc1ccccc1	none
Cc1ccc(O)c(NC(=O)c2cc3ncc(Br)cn3n2)c1	none
COc1ccc(C(C[N+](=O)[O-])Sc2cccc3cccnc23)cc1 (configuration not stated)	TEAD-YAP block 57
COc1cc(NC(=O)c2ccc(-c3ccc(C(=O)N4CCN(C)CC4)cc3)s2)cc(OC)c1OC	none
c1ccc(-c2cnc3ccc(NCc4ccc5c(c4)OCO5)nn23)cc1	none
COc1ccc(/C=C2\C(=O)Nc3ccc(Br)cc32)cc1	none
FC(F)(F)c1cccc(-c2cnc3ccc4ccncc4c3c2)c1	none
CCOc1ccc(C2C(C(=O)/C=C/c3ccco3)=C(O)C(=O)N2CCCN2CCOCC2)cc1OC (configuration not stated)	none
Cc1ccc(CN2CCCC(C(=O)N3CCCCC3)C2)cc1 (configuration not stated)	none
COc1cc(C(=O)N/N=C/c2ccc(Br)s2)cc(OC)c1OC	TEAD-YAP block 59.1
CCN(CC)CC(=O)NC(C)c1ccccc1 (configuration not stated)	none
Cc1ccc(C)c(OCC(=O)O/N=C(\N)c2cccc(Br)c2)c1	none
COc1cccc(CNC(=O)C2CCN(c3ccc(N4CCOCC4)nn3)CC2)c1	none
Cc1nc2sccn2c1-c1csc(Nc2ccc(N(C)C)cc2)n1	TEAD-YAP block 55
c1ccc2c(c1)OCC(c1nc3ccc(-c4ncnc5[nH]ccc45)cc3[nH]1)O2 (configuration not stated)	TEAD-YAP block 49
COc1ccc(CC(=O)Nc2cc(-c3cn[nH]c3)ccn2)cc1	TEAD-YAP block 92
COc1ccccc1OCc1nc2ccc(-c3ccnc(N)n3)cc2[nH]1	none
CC(=O)Nc1ccc(OCC(=O)c2cc(C)n(Cc3ccccc3)c2C)cc1	none
O=C(Nc1nnc(C23CC4CC(CC(C4)C2)C3)s1)c1ccco1	FBW7 act 1.9
Cc1ccc(S(=O)(=O)Nc2ccccc2C(=O)Nc2nccs2)cc1	TEAD-YAP block 39
Cc1cnc(Nc2ccc(N3CCOCC3)cc2)nc1Nc1ccc2c(c1)OCO2	TEAD-YAP block 80
CCOc1cc(/C=C2\SC(N)=NC2=O)ccc1OC(=O)c1cccs1	TEAD-YAP block 35
CCOC(=O)C1=C(C)NC2=C(C(=O)CC(c3ccc(Cl)cc3)C2)C1c1ccccc1OC (configuration not stated)	none
O=C(c1csc(-n2cccc2)n1)N1CCN(c2ccccc2O)CC1	none
COCCCNC(=O)c1ccc2c(c1)N=C(C)c1ccccc1S2	TEAD-YAP block 62.6
CCOC(=O)C1CN(c2ccc([N+](=O)[O-])cc2[N+](=O)[O-])C1	TEAD-YAP block 55.3
CCOc1ccc(C(=O)NC(=S)Nc2ccccn2)cc1	TEAD-YAP block 86
COC(=O)c1ccc2c(c1)C(=O)/C(=C/c1cccc(O)c1)O2	TEAD-YAP block 42
c1ccc(Nc2cc(Nc3nccc4ccccc34)ncn2)cc1	none
Cc1cc2c(cc1C)n(C1CC(=O)C3OCC1O3)c(=S)n2Cc1ccccc1Cl (configuration not stated)	TEAD-YAP block 48.0
O=C(Nc1ccc(C(O)(C(F)(F)F)C(F)(F)F)cc1)c1ccc(F)cc1	none
CC(C)c1ccc(C#N)c(SCC(=O)Nc2ccccc2C(=O)O)n1	FBW7 act 3.9
Cc1cc(NC(=O)Nc2ccccc2)ccc1N1CCCCC1=O	TEAD-YAP block 37.3
Cc1ccc2c(c1)-c1c(cnn1CC(=O)Nc1ccc3c(C)cc(=O)oc3c1)CO2	TEAD-YAP block 49.5
COc1cccc(C(=O)Nc2ccc3c(c2)OCCO3)c1	TEAD-YAP block 79
COc1cccc(C(=O)Nc2ccccc2C(=O)Nc2ccccc2OC)c1	TEAD-YAP block 42.5
COC(=O)c1ccc(NC(=O)Cn2c(-c3cccnc3)nc3ccccc32)cc1	none
Cc1cccc(CN2CCN(C(=O)CCl)CC2)c1	TEAD-YAP block 38
Cc1[nH]nc2ccc(Nc3nccc(-c4cncc(N5CCOCC5)c4)n3)cc12	TEAD-YAP block 77
COc1ccccc1NC(C)C(=O)N/N=C/c1cc([N+](=O)[O-])ccc1O (configuration not stated)	none
CN1CCN(c2ccc(-c3nc(C(=O)NCCc4ccc(O)cc4)cs3)cc2)CC1	none
O=C(N/N=C\c1ccc(O)cc1O)c1ccc(=O)[nH]n1	MITF inh 59.7
CCN(Cc1ccccc1)S(=O)(=O)c1cc(C(=O)Nc2ccc(F)c(F)c2)ccc1F	TEAD-YAP block 59.2
CC(NC(=O)c1ccccc1[N+](=O)[O-])C(c1cccs1)N1CCCC1 (configuration not stated)	none
COC(=O)c1cn[nH]c1NC(=S)Nc1ccc(Br)cc1	TEAD-YAP block 39
CO/N=C(\CSc1ccccc1OC)c1sc2ncnn2c1C	none
Nn1c(COc2cccc(Br)c2)nnc1SCC(=O)N1CCCCC1	none
Cc1ccc2c(NC(=O)c3ccccc3F)noc2n1	none
Cc1nonc1N1CCN(C(=O)COc2ccc(N(C)Cc3ccc(F)cc3)nn2)CC1	none
O=C(Nc1ccc(Cl)c(Cl)c1)c1cc(=O)c2ccccc2o1	none
CN(C)S(=O)(=O)N=C1C=CC(=NS(=O)(=O)N(C)C)C=C1	MITF inh 55
Cc1nc(N2CCC(C(=O)O)CC2)c2oc3ccccc3c2n1	none
Cc1nc(C)n(-c2ccc(Nc3ncc(F)c(-c4cc(F)cc(N5CCOCC5)c4)n3)cc2)n1	none
COc1ccc2nc(NC(=O)c3sc4nc(C)[nH]c(=O)c4c3C)sc2c1	none
CSC1=C(C#N)C(c2ccccc2C)C2=C(CCCC2=O)N1 (configuration not stated)	TEAD-YAP block 39
CCOc1ccc(C2Oc3c(cc(Br)cc3OC)C=C2[N+](=O)[O-])cc1OC (configuration not stated)	TEAD-YAP block 62.0
COc1ccc(-c2nc3ncnc(NCCOc4ccccc4)c3[nH]2)cn1	TEAD-YAP block 36
CCOC(=O)c1sc(NC(=O)c2ccccc2Cl)c(C(=O)OCC)c1C	none
CCC[C@@H]1NC(=O)[C@@H]2C[C@H](NC(=O)N[C@@H](C)c3ccccc3)CN2C1=O	none
O=C(Nc1ccc(S(=O)(=O)NCCc2ccccc2)cc1)c1ccc([N+](=O)[O-])cc1	TEAD-YAP block 31.9
O=C(Nc1ccc(Oc2ccccc2)cc1)c1scc2c1CCCC2	none
O=C(Nc1onc2c1CCC2)c1ccc2ccccc2c1	none
c1coc(-c2nnc(SCc3nc4ccccc4[nH]3)o2)c1	TEAD-YAP block 43.5
COc1cccc(/C=C2\Oc3ccc(O)cc3C2=O)c1O	TEAD-YAP block 97
CCOc1cccc(C2NC(C)(C(=O)O)C3C(=O)N(c4ccccc4OC)C(=O)C23)c1O (configuration not stated)	none
C[C@H]1NC(=O)[C@@H]2C[C@H](NC(=O)NC3CCCCC3)CN2C1=O	none
COc1cc(/C=N\NC(=O)c2c(C)nc3ccc(Cl)cn23)cc(OC)c1OC	none
O=C(Nc1ccc(O)cc1C(=O)O)c1ccc([N+](=O)[O-])cc1	MITF inh 52
Cc1cc(O)ccc1N/C=C/C(=O)c1ccccc1	TEAD-YAP block 74
Cc1ccc2ccc(C(Nc3ccccn3)c3ccc(F)cc3)c(O)c2n1 (configuration not stated)	none
CC1CCN(S(=O)(=O)c2cc(C(=O)Nc3ccc(C(C)C)cc3)ccc2F)CC1	none
Clc1cccc(Nc2nc3nonc3nc2N2CCOCC2)c1	TEAD-YAP block 57
